In the library only some 5.2% were active in any assay of this set; here they are far more common.
Tau fibril ThT: inhibitors of human tau fibril formation, thioflavin T binding; 270,000 tested, 2.1% active; P10636; recombinant tau K18 P301L, heparin-induced fibrillization, ThT fluorescence; AID 1460; Potency, µM (doses to about 57.4 µM), most hits filed as inhibitors; further: nearly all actives have a fitted effect of over 55% in size
Target sequence (P10636 561-689 P618L limits assumed): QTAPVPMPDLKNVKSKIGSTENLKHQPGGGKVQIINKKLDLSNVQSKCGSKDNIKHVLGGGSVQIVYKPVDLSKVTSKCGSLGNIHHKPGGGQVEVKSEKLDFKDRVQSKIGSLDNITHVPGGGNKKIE
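Tau K18 P301L fragment (15 uM unlabeled plus 0.24 uM Alexa 594-labeled) in 100 mM sodium acetate pH 7 with compound, fibrillization induced by 20 uM heparin for 6 hr at 37 C. Thioflavin T (30 uM) added, fluorescence read after 1 hr (ex 450, em 510 nm).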
Coupling enz: counter-screen for Giardia aldolase inhibitors: coupling enzyme system; activity change, negative = inhibition, % at 58.2 µM, hits read low; coupling enzyme system counterscreen, AmpLite Red fluorescence; 290,000 tested, 0.67% active; in the data active means activity change below about -30%
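Final compound at 57.5 uM, incubated 10 min at RT with coupling enzyme reagent (glyceraldehyde-3-phosphate), then 20 min with substrate and AmpLite Red detection. Fluorescence read at 525/598 nm; tests interference with the coupling assay, not aldolase inhibition.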
Sfp PPTase inh: blocks B. subtilis Sfp PPTase activity; Biochemical Sfp PPTase activity, qHTS; Potency, µM, usual class: inhibitors; 310,000 tested, 3.5% active; AID 1490;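 further: the enzyme is Sfp with the accession as filed and its product quenches rhodamine fluorescence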
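After 15 min at room temperature with compound, 15 nM Sfp received 5 uM rhodamine-CoA plus 12.5 uM BHQ-2-ybbR (50 mM Hepes pH 7.6, 10 mM MgCl2). Rate came from the fluorescence difference over 30 min, ex 525/em 598 nm.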
Tau fluor cs: counter-screen for tau fibril formation inhibitors | 280,000 tested, 0.93% active | Potency, µM (highest dose often 57.7 µM) | tau K18 P301L Alexa594 fluorescence, heparin fibrillization; further: nearly all actives have a fitted effect of over 55% in size
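Human tau K18 P301L (15 uM unlabeled, 0.24 uM Alexa 594-labeled) in 100 mM sodium acetate pH 7 with 20 uM heparin, 6 hr at 37 C. ThT 30 uM added, 1 hr ambient; Alexa 594 FP and total fluorescence read at 555/632 nm.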
Tau FP inhib: tau fibrillization inhibition (FP); 280,000 tested, 0.39% active; AID 1468; P10636; K18 P301L tau heparin fibrillization, Alexa594 FP, 6 h; Potency, µM (doses to about 57.7 µM), hits mostly inhibitors; further: nearly all actives have a fitted effect of over 55% in size
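Compound effects on tau fibrillization are measured by Alexa 594 fluorescence polarization (ex 555, em 632 nm). K18 P301L tau is used at 15 uM with 0.24 uM labeled tracer, and 20 uM heparin induces aggregation over 6 hr at 37 C.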
Hits are given with their value; ! = a repeat was not active; [ ] = remark or other dose. Unless noted, the call rests on the fitted dose curve; in most records, active means well fitted curve in the direction sought with a large enough effect; inconclusive means small, poorly fitted or top-dose-only effect, or another doubt; inactive means no such curve, though single readings can be large; an effect the other way counts as inactive or inconclusive.

NCC1OC(OC2C(N)CC(N)[C@@H](O)[C@@H]2OC2O[C@H](CO)[C@@H](O[C@@H]3OC(CN)C(O)C(O)C3N)C2O)C(N)C(O)C1O (stereo partly drawn) was read as Tau fibril ThT inactive, Coupling enz inactive, Sfp PPTase inh inactive, Tau fluor cs inactive and Tau FP inhib inactive.
For CN1CCN(C(c2ccc(Br)cc2)c2cc(Cl)c3cccnc3c2O)CC1 (stereo not drawn) the results were Coupling enz inactive and Sfp PPTase inh 50µM.
CN(C)S(=O)(=O)c1cc(NC(=O)CSc2nn(-c3ccc(Cl)cc3)c(=S)s2)ccc1Cl was read as Tau fibril ThT inconclusive, Coupling enz inactive, Sfp PPTase inh inactive, Tau fluor cs inconclusive and Tau FP inhib 25µM.
Screening Cc1cc(C)c(S(=O)(=O)NCc2csc(-c3ccccc3)n2)c(C)c1 returned Tau fibril ThT inactive, Tau fluor cs inactive and Tau FP inhib inactive.
c1ccc(OCCn2c(-c3ccco3)nc3ccccc32)cc1 was read as Tau fibril ThT inactive, Coupling enz inactive, Sfp PPTase inh 50µM, Tau fluor cs inactive and Tau FP inhib inactive.
`N#C/C(=C\c1ccc(-c2ccccc2[N+](=O)[O-])o1)C(=O)Nc1nc(-c2cccs2)cs1` gave Tau fibril ThT 2.8µM, Coupling enz inactive, Sfp PPTase inh inactive, Tau fluor cs inconclusive and Tau FP inhib inactive.
`Cc1ccc(-c2csc(=S)[nH]2)cc1` gave Tau fibril ThT inconclusive, Coupling enz inactive, Sfp PPTase inh 35µM, Tau fluor cs inactive and Tau FP inhib inactive.
Screening COc1cccc(N2C(=O)N(Cc3ccc(C#N)cc3)c3ccccc3S2(=O)=O)c1 returned Tau fibril ThT inactive, Tau fluor cs inactive and Tau FP inhib inactive.
Cc1ccc2c(c1)NC(=O)C(CC(=O)NCCCN1CCc3ccccc3C1)O2 (stereo not drawn) was read as Tau fibril ThT inconclusive, Coupling enz inactive, Sfp PPTase inh 50µM, Tau fluor cs inactive and Tau FP inhib inactive.
For CCCc1nc(SCC(=O)N2CCc3ccccc32)c2c(=O)n(C)c(=O)n(C)c2n1 the results were Tau fibril ThT inactive, Coupling enz inactive, Sfp PPTase inh inactive, Tau fluor cs inactive and Tau FP inhib inactive.
For O=C(N/N=C/c1cc2c(cc1[N+](=O)[O-])OCO2)c1cccnc1 the results were Coupling enz inactive and Sfp PPTase inh inactive.
`O=C(Nc1ccc(N=Nc2ccccc2)cc1)c1cccc(Cl)c1` gave Tau fibril ThT 3.2µM, Coupling enz inactive, Sfp PPTase inh inactive, Tau fluor cs inactive and Tau FP inhib inactive.
`Cc1ccc(C)c(C(=O)CSc2n[nH]c(C(C)C)n2)c1` gave Tau fibril ThT inactive, Coupling enz inactive, Sfp PPTase inh inactive, Tau fluor cs inactive and Tau FP inhib inactive.
Cc1ccc2[nH]c(=O)c(C(c3nnnn3C3CCCC3)N3CCCc4ccccc43)cc2c1 (stereo not drawn) was read as Tau fibril ThT inconclusive, Coupling enz -44, Sfp PPTase inh 8.9µM, Tau fluor cs inactive and Tau FP inhib inactive.
CC(/C=C1\SC(=S)N(NC(=O)c2ccccc2C)C1=O)=C\c1ccccc1 was read as Tau fibril ThT 4µM, Coupling enz inactive, Sfp PPTase inh inactive, Tau fluor cs inconclusive and Tau FP inhib inactive.
`Cc1ccc(NC(=O)CN2C(=O)S/C(=C/c3ccc(O)c([N+](=O)[O-])c3)C2=O)cc1C` gave Tau fibril ThT 7.9µM, Coupling enz inactive, Sfp PPTase inh inconclusive, Tau fluor cs inconclusive and Tau FP inhib inconclusive.
O=[N+]([O-])c1cc(Cl)ccc1N1CCCC1 was read as Tau fibril ThT inactive, Coupling enz inactive, Sfp PPTase inh inactive, Tau fluor cs inactive and Tau FP inhib inactive.
For COc1ccc(-n2nc(C(=O)Nc3ccc(Br)cc3C)c3c4ccccc4n(C)c3c2=O)cc1 the results were Tau fibril ThT inactive, Tau fluor cs inactive and Tau FP inhib inactive.
C(=C/c1nccc2c1[nH]c1ccccc12)/c1ccc2c(c1)OCO2 was read as Tau fibril ThT inconclusive, Coupling enz inactive, Sfp PPTase inh inactive, Tau fluor cs 7.1µM[quencher] and Tau FP inhib inactive.
Screening O=C(COc1ccccc1[N+](=O)[O-])N/N=C/C=C/c1ccco1 returned Tau fibril ThT inconclusive, Sfp PPTase inh 50µM, Tau fluor cs inactive and Tau FP inhib inactive.
For Cc1ccc(C2CC(=O)N(Cc3ccc(F)cc3)c3c2c(C)nn3-c2nc(C)cc(C)n2)cc1 (stereo not drawn) the results were Tau fibril ThT inactive, Tau fluor cs inactive and Tau FP inhib inactive.
`CCOC(=O)N1CCN(C(=O)CCCCCn2c(=S)[nH]c3ccsc3c2=O)CC1` gave Tau fibril ThT inconclusive, Coupling enz inactive, Sfp PPTase inh inconclusive, Tau fluor cs inactive and Tau FP inhib inactive.
Screening CCN1CCN(c2cc(C)c3cc(NC(=O)/C=C/c4cccc(OC)c4OC)ccc3n2)CC1 returned Tau fibril ThT 3.2µM, Tau fluor cs 18µM[quencher] and Tau FP inhib inactive.
`Cn1c(=O)n(C)c2cc(/C=C3/NC(=O)N(Cc4ccccc4)C3=O)ccc21` gave Tau fibril ThT inactive, Coupling enz inactive, Sfp PPTase inh inactive, Tau fluor cs inactive and Tau FP inhib inactive.
For O=C1c2ccccc2C(=O)C12OC2c1ccc(Cl)cc1Cl (stereo not drawn) the results were Tau fibril ThT 10µM, Coupling enz inactive, Sfp PPTase inh inactive, Tau fluor cs inconclusive and Tau FP inhib inconclusive.
Screening O=C1C(Cl)=C(N2CCN(c3ccccc3[N+](=O)[O-])CC2)C(=O)c2ccccc21 returned Tau fibril ThT 3.5µM, Coupling enz -41, Sfp PPTase inh inactive, Tau fluor cs 8.9µM[quencher] and Tau FP inhib 10µM.
Screening O=C(CSc1cccc2cccnc12)N/N=C/c1ccc(F)cc1 returned Tau fibril ThT inconclusive, Coupling enz inactive, Sfp PPTase inh inactive, Tau fluor cs inactive and Tau FP inhib inactive.
For CCOC(=O)c1cc2c(=O)n3ccccc3nc2n(Cc2ccco2)c1=NC(=O)c1cccc(C)c1 the results were Tau fibril ThT inactive, Tau fluor cs inactive and Tau FP inhib inactive.
`CCOC(=O)C1=C(C)NC(=O)NC1c1c(C)nn(-c2ccccc2)c1Cl` (stereo not drawn) gave Tau fibril ThT inactive, Coupling enz inactive, Sfp PPTase inh 20µM, Tau fluor cs inactive and Tau FP inhib inactive.
For COC(=O)[C@@H](N)Cc1ccc(O)cc1 the results were Tau fibril ThT inactive, Coupling enz inactive, Sfp PPTase inh inactive, Tau fluor cs inactive and Tau FP inhib inactive.
Screening CC(C)OC(=O)CN1C(=O)S/C(=C/c2ccc(N3CCCCC3)o2)C1=O returned Tau fibril ThT inconclusive, Coupling enz -38, Sfp PPTase inh 8.9µM, Tau fluor cs inactive and Tau FP inhib inactive.
For COc1ccc(NC(=S)Nc2ccc3nccnc3c2)cc1 the results were Tau fibril ThT inconclusive, Coupling enz -38, Sfp PPTase inh 45µM, Tau fluor cs inactive and Tau FP inhib inactive.
Screening Cc1ccc(C(=O)CSc2nc(C)cc(C)c2C(=O)Nc2cccc(C)c2)cc1 returned Tau fibril ThT inactive, Tau fluor cs inactive and Tau FP inhib inactive.
Screening O=[N+]([O-])c1cccc(-c2ccc(C(=S)N3CCN(c4ccccc4)CC3)o2)c1 returned Tau fibril ThT 20µM, Coupling enz inactive, Sfp PPTase inh 13µM, Tau fluor cs inconclusive and Tau FP inhib inconclusive.

Source: PubChem (National Center for Advancing Translational Sciences (NCATS))
